Only some compounds are listed: those with a hit (about 19% of all), similar ones and a draw of the others.
IL-1B inflam inh: inhibitors of inflammasome signaling (IL-1 beta secretion); 4.7% of 360,000 active; activity change, % at 57.5 µM; AID 743279; THP-1 LPS/ATP IL-1B secretion, AlphaLISA, 16 h; hits give low values; in the data active means activity change below about -50%; inconclusive means mostly about -30% to -49%
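Secreted IL-1B measured by AlphaLISA bead assay after 16 h compound exposure of THP-1 cells; compounds (final up to 57.5 uM) added 1 h before LPS (250 ng/mL) and ATP (1.25 mM) stimulation; lower signal means less secretion.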
Giardia kill: Giardia lamblia killing | Giardia lamblia trophozoite viability | activity change, % at 7.66 µM, hits read low | 0.15% of 340,000 active | AID 540267; in the data active means activity change below about -80%; inconclusive means between about -30% and that limit;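 further: parasites exposed to compound for two days anaerobically before the ATP read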
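Viability, read as ATP luminescence: trophozoites at 100 cells/well, compound added, 48 hrs anaerobic at 37 deg C, then 15-30 min room-temperature development before reading.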
TDP1 block: inhibitors of human tyrosyl-DNA phosphodiesterase TDP1 | Potency, µM (doses to about 130 µM), inactives show top-dose activity change, negative = inhibition, usual class: inhibitors | recombinant TDP1, AlphaScreen DNA substrate cleavage | Q9NUW8 | 0.28% of 350,000 active | AID 485290; further: potency means the concentration at half of the fitted maximal effect; nearly all actives have a fitted effect of over 40% in size
Target sequence (Q9NUW8 whole entry, looked up): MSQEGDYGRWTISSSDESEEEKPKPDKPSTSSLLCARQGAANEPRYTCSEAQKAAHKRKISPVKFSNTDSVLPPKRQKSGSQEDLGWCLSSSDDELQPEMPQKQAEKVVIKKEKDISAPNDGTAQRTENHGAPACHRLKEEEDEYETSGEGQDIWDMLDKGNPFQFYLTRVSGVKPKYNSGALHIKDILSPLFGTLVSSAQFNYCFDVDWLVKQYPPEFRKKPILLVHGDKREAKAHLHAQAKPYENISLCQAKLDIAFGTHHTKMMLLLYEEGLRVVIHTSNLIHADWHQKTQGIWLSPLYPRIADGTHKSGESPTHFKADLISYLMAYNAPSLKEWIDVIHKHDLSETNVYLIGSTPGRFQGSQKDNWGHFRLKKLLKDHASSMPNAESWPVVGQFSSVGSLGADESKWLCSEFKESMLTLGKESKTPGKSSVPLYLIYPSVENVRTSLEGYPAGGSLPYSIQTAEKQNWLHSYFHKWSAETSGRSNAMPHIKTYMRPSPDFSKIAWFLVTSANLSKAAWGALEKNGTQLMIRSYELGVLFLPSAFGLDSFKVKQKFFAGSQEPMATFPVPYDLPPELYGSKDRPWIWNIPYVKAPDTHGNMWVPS
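Enzyme-compound mixtures sat 15 min at room temperature, followed by a 5 min reaction with 15 nM final substrate and 10 min with AlphaScreen beads. Recombinant human Tdp1 was used at 1 nM final.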
TDP1 cell noCPT: qHTS for Inhibitors of human tyrosyl-DNA phosphodiesterase 1 (TDP1): qHTS in cells in absence of CPT. DT40 Tdp1-/- hTDP1 cells, no CPT, ATP luminescence, 48 h. 15% of 420,000 active. Potency, µM (highest dose often 46.2 µM), for inactives: at the highest dose activity change, negative = growth inhibition, actives largely listed as inhibitors; further: potency means the concentration at half of the fitted maximal effect; nearly all actives have a fitted effect of over 55% in size
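Chicken DT40 Tdp1-/- cells complemented with human TDP1, screened without camptothecin (DMSO vehicle only), 400 cells/well. Compounds pin-transferred, cells incubated at 37 °C for at least 48 hr. Growth read as ATP-dependent luminescence (CellTiter-Glo, 30 min at RT).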
ELG1 repair inh: blocks ELG1-dependent DNA repair in HEK293T cells | HEK293T ELG1-luciferase reporter, luminescence, 16 h; DNA damage induced by 5-fluorouridine | AID 504467 | 2.3% of 330,000 active | Potency, µM (titrated, usually from 46.1 µM), for the others: at the highest dose activity change, negative = inhibition, actives largely listed as inhibitors; further: potency means the concentration at half of the fitted maximal effect; nearly all actives have a fitted effect of over 55% in size
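Overnight (16 hr) co-exposure of 2,000 cells/well to 5-fluorouridine and compound at 37 °C preceded detection. Luciferase was quantified via ONE-Glo luminescence; loss of signal denotes inhibition.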
TDP1 cell CPT: growth inhibition of DT40 Tdp1-/-;hTDP1 cells with camptothecin (screen for TDP1 inhibitors); chicken DT40 Tdp1-/-;hTDP1 cells + 20 nM CPT, ATP luminescence, 48 h; Potency, µM (titrated, usually from 46.2 µM), inactives show at the highest dose activity change, negative = growth inhibition, usual class: inhibitors; 12% of 420,000 active; AID 686979; further: potency means the concentration at half of the fitted maximal effect; nearly all actives have a fitted effect of over 55% in size
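Chicken DT40 Tdp1-/- cells complemented with human TDP1, 400 cells/well, exposed to compounds plus 20 nM camptothecin for at least 48 h at 37 C; viability read as ATP content by CellTiter-Glo luminescence.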
Starred values were filed as active, the others as inactive; ? = inconclusive; / = not tested or not shown; [ ] = remark or other dose. Unless noted, the call rests on the fitted dose curve; in most records, active means well fitted curve in the direction sought with a large enough effect; inconclusive means small, poorly fitted or top-dose-only effect, or another doubt; inactive means no such curve, though single readings can be large; an effect the other way counts as inactive or inconclusive. On the % scale 0 is the no-effect control and ±100 the full control effect.

SMILES	IL-1B inflam inh	Giardia kill	TDP1 block	TDP1 cell noCPT	ELG1 repair inh	TDP1 cell CPT
COc1ccccc1CNC(=O)CCc1nc2ccccc2c(=O)[nH]1	12	-8	1%	-26%	-9%	-14%
Cc1ccc(C(C)C)c(OCC(=O)NNCC(=O)Nc2cccc(F)c2)c1	?	30	1%	15µM*	-14%	15µM*
COc1ccc(C(=O)Nc2ccc(Cl)cc2C(=O)NCc2ccco2)cc1	25	8	-2%	6.5µM*	?	5.2µM*
Cn1nccc1C(=O)NC1CCCc2c1cnn2-c1cc(F)cc(F)c1 (stereo not drawn)	0	2	0%	?	?	15µM*
COc1ccccc1NC(=S)N(Cc1ccco1)Cc1cc2cc(C)cc(C)c2[nH]c1=O	20	-3	4%	10µM*	12µM*	10µM*
COC(=O)Nc1ccc(S(=O)(=O)N2CCC(C(=O)N(C)C3CCCCC3)CC2)cc1	2	9	4%	26µM*	-16%	?
Cc1ccc(C(C)C)c(OCc2nc(-c3nonc3N)no2)c1	?	-10	2%	7.3µM*	?	16µM*
Cc1ccc(Cl)cc1-n1nnc(-c2nsc(NC(=O)c3ccccc3Cl)n2)c1C	/	/	5%	?	/	?
C[C@@H](C(=O)NCc1ccccn1)[C@H]1C[C@]1(C)[C@H](NC(=O)OCc1ccccc1)c1ccccc1	-24	21	3%	16µM*	?	23µM*
COc1ccc(OC)c(-c2cc(C(=O)Nc3c(C)nn(Cc4ccccc4)c3C)no2)c1	?	-12	6%	23µM*	?	18µM*
COC(=O)[C@]1(Cc2ccccc2)N[C@H](CN(C)C(=O)c2ccc(C)cc2)[C@@H]2C(=O)N(Cc3ccccc3)C(=O)[C@@H]21	-2	-25	0%	18µM*	?	?
COc1ccccc1C1CN(CCNC(=O)c2cnsn2)Cc2ccccc2O1 (stereo not drawn)	/	/	/	-57%	/	-7%[9.04 µM]
Cc1cc(NC(=O)C2CCN(S(=O)(=O)c3cnc[nH]3)CC2)ccc1Br	-57*	2	5%	?	?	-13%
COc1cc(OC)c(C(=O)NC23CC4CC(CC(C4)C2)C3)cc1OC	3	-20	5%	18µM*	?	?
O=C(Cc1cccc(NC(=O)C2CCCN(C(=O)C3CCCCC3)C2)c1)Nc1ccc(C(=O)N2CCCCC2)cc1 (stereo not drawn)	8	?	/	-24%	/	3%
CNC(=S)N/N=C(\C)c1cccc([N+](=O)[O-])c1	-16	-8	3%	2.9µM*	27%	1.3µM*
O=c1[nH]c(SCc2ccc([N+](=O)[O-])cc2)nc2[nH]ncc12	9	4	-1%	-11%	?	-9%
Cc1sc2ncn(CC(=O)Nc3ccc(C(F)(F)F)cc3)c(=O)c2c1S(=O)(=O)N1CCN(C)CC1	/	/	6%	1.3µM*	/	?
COc1ccc(C(=O)NC23CC4CC(CC(C4)C2)C3)cc1OC	-3	-8	/	-12%	-21%	-27%
COc1ccc(C)c2sc(NC(=O)CCS(=O)(=O)c3ccccc3)nc12	-90*	-12	7%[56.1 µM]	16µM*	?	23µM*
CC(NC(=O)CCN1C(=O)c2ccccc2C1=O)c1ccccc1 (stereo not drawn)	-6	28	3%	-4%	-1%	-2%
COc1ccc(-n2ncc(C(=O)NCc3cccs3)c2C2CCN(C(=O)OC(C)(C)C)CC2)cc1	/	/	4%	?	/	?
Cc1cc(C)c2c(NC(=S)NC(=O)c3ccccc3)nn(C)c2n1	0	-3	9%	-8%	-18%	1%
CCN(CC)S(=O)(=O)c1ccc(NC(=O)CSc2nnc3c(n2)[nH]c2ccccc23)cc1	/	?	/	6.3µM*	/	7.1µM*
CN(Cc1ccco1)c1cc(-c2ccc3c(c2)OCO3)ncn1	/	/	/	-23%	/	-21%
SMILES	IL-1B inflam inh	Giardia kill	TDP1 block	TDP1 cell noCPT	ELG1 repair inh	TDP1 cell CPT
O=S1(=O)CCOC[C@H](CC2CCCCC2)N1Cc1cccc(F)c1	-14	1	/	?	-1%	?
CCc1cccc(C)c1NC(=O)Cn1nnc(-c2nc(-c3ccccc3F)no2)c1N	/	/	-3%	-12%	/	8%
CCCCn1nnnc1C(c1ccccc1)N1CCc2ccccc2C1 (stereo not drawn)	17	/	/	?	/	?
Cc1cccc(CC(=O)N2CC(=O)Nc3ccc(C)cc3C2c2ccc(F)cc2)c1 (stereo not drawn)	/	/	15%	?	/	?
CN(C)CCNC(=O)c1c(CSc2ccc(Cl)cc2)noc1C(=O)NCc1ccccc1	-4	21	/	16µM*	/	18µM*
C[C@H](O)[C@@H]1C(=O)N2CCc3c([nH]c4ccccc34)[C@@H]2C[C@@H]1N(C)C(=O)Nc1ccccc1	-10	/	/	?	/	-24%
COc1ccc2c(c1)c1c(c(=O)n(Cc3ccccc3)c(=O)n1Cc1cccc(Cl)c1)n2C	/	/	3%	?	/	?
O=C(NN=C1CCCC1)c1cccc(O)c1	9	-19	2%[56.1 µM]	15%	-2%	17%
Cc1ccc(-n2ncc3c(N4CCCCCC4)ncnc32)cc1C	/	/	-10%	?	/	?
COC(=O)C1(C(=O)OC)c2ccccc2N(S(=O)(=O)c2ccc(C)cc2)C1CC(=O)c1ccccc1 (stereo not drawn)	28	/	/	?	/	?
CCCCn1c(N)c(-c2nc3ccccc3s2)c2c([N+](=O)[O-])nn(C)c(=O)c21	9	5	6%	?	1µM*	?
O=C(c1ccncc1)N1CCN(c2cccc(C(F)(F)F)c2)CC1	-2	5	-1%	?	-4%	?
COc1cccc(NC(=O)c2cc([N+](=O)[O-])ccc2NCc2cccnc2)c1	-21	18	3%	?	?	?
CCN1CCc2c(sc(-n3cccc3)c2C(C)NC(=O)Nc2ccc(C(=O)OC)cc2)C1 (stereo not drawn)	/	/	7%	18µM*	/	18µM*
CCOc1cccc(CNn2cnnc2)c1OCc1ccccc1Cl	-7	15	3%	-29%	-7%	-18%
Cc1ccc(C(C)C)c(OCC(=O)Nc2ccc3c(c2)nc(CCNC(=O)c2ccco2)n3C)c1	/	/	1%	10µM*	/	?
COc1ccc(OC)c(S(=O)(=O)N2CCCC(C(=O)NCc3cccnc3)C2)c1 (stereo not drawn)	28	-9	10%	-5%	-3%	11%
